The supplement of paper PMC3545927
The list shows a part of the results. No count for the full screen is at hand.

Target: furin, P09958
Assay: furin cleavage Z-score vs untreated control; higher = more cleavage, active = 3.5 or more, inactive = 1 or less, 8 variable residues between constant flanks
Procedure, shortened: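 Furin-free reactions served as the baseline for the cleavage Z-score, which is the log read count lowess-adjusted and scaled by median absolute deviation. Counts came from released DNA, adapter-tagged by PCR and sequenced. Purified furin had cut 8-mer peptides fused to a cDNA oligonucleotide on magnetic beads during 7.5, 15 or 30 min at 1:10 enzyme:substrate.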
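Also: purified furin at 1:10 enzyme:substrate in 50 mM HEPES pH 7.5.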

Chain of furin, P09958 (P09958 whole entry): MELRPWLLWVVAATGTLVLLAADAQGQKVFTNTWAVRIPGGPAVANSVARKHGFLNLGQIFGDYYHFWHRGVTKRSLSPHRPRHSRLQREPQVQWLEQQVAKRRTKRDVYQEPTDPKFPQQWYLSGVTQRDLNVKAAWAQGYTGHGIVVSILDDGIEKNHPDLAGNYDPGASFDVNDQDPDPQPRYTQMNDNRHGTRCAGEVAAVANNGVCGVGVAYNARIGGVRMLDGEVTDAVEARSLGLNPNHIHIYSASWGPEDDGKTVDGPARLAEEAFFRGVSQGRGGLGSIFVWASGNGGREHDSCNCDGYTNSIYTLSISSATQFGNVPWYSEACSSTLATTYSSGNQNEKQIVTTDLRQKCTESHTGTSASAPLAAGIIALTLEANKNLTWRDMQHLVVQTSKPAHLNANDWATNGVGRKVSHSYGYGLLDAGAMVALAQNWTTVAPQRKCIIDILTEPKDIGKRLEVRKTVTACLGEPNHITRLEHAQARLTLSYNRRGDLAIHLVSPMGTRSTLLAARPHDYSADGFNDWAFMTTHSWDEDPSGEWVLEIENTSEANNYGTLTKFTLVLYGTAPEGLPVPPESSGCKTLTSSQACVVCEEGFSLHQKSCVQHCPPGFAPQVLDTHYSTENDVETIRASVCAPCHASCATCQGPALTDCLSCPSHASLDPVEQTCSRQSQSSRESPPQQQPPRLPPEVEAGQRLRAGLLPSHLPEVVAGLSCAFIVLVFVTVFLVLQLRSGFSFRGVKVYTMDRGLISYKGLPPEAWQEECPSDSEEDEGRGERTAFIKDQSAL

| Sequence | furin cleavage Z-score (7.5 min) | furin cleavage Z-score (15 min) | furin cleavage Z-score (30 min) |
| --- | --- | --- | --- |
| CAMVPCHRPSAGNASASA [HC2306] | 1.55 | 0.971 (inactive) | 1.19 |
| CAVVCSSMSYAGNASASA [HC95] | -0.171 (inactive) | 0.902 (inactive) | 0.436 (inactive) |
| CAPGDPDLSDAGNASASA [HC1358] | -0.316 (inactive) | -0.713 (inactive) | -1.52 (inactive) |
| CACGSGPWITAGNASASA [HC459] | -1.7 (inactive) | -2.37 (inactive) | -1.44 (inactive) |
| CARQKRAVATAGNASASA [FS-2360] | 9.36 (active) | 11.9 (active) | 7.99 (active) |
| CARQKRAWITAGNASASA [FS-3202] | 2.68 | 3.79 (active) | 6.77 (active) |
| CARQKRQNKEAGNASASA [FS-2756] | 1.89 | 0.961 (inactive) | 3.45 |
| CARQKRQLWDAGNASASA [FS-2291] | 5.3 (active) | 8.17 (active) | 8.7 (active) |
| CALWMMLLISAGNASASA [HC528] | -0.863 (inactive) | -0.739 (inactive) | -0.913 (inactive) |
| CASTLPGNPAAGNASASA [HC1050] | -1.13 (inactive) | 0.099 (inactive) | -1.54 (inactive) |
| CARSRRCTCFAGNASASA [FS-2187] | -0.747 (inactive) | -0.988 (inactive) | -0.963 (inactive) |
| CARSRRAQPPAGNASASA [FS-2814] | 3.03 | 4.42 (active) | 4.27 (active) |
| CARSRRKLMVAGNASASA [FS-2817] | -1.98 (inactive) | -0.17 (inactive) | -0.107 (inactive) |
| CARSRRWKVKAGNASASA [FS-3211] | 1.85 | -0.535 (inactive) | 0.212 (inactive) |
| CARSRRALPPAGNASASA [FS-2239] | 7.76 (active) | 7.46 (active) | 7.12 (active) |
| CARSRRCLRDAGNASASA [FS-2607] | 4.81 (active) | 5.74 (active) | 5.33 (active) |
| CARSRRNVVMAGNASASA [FS-2382] | 5.51 (active) | 8.6 (active) | 7.9 (active) |
| CASTPCSYHLAGNASASA [HC2529] | 0.0863 (inactive) | 1 | 1.34 |
| CAEVVTSFWVAGNASASA [HC2207] | -0.594 (inactive) | 1.74 | -0.243 (inactive) |
| CASIPCSAHLAGNASASA [HC2484] | 0.328 (inactive) | 0.418 (inactive) | 0.274 (inactive) |
| CAVVCCAMSYAGNASASA [HC101] | 1.72 | 0.536 (inactive) | 0.579 (inactive) |
| CASVPAEILRAGNASASA [HC1295] | 0.956 (inactive) | 1.63 | 1.9 |
| CAYDAGCAWYAGNASASA [HC921] | 1.18 | 0.654 (inactive) | 0.883 (inactive) |

| Sequence | furin cleavage Z-score (7.5 min) | furin cleavage Z-score (15 min) | furin cleavage Z-score (30 min) |
| --- | --- | --- | --- |
| CALVSFLVFFAGNASASA [HC543] | -1.85 (inactive) | -1.89 (inactive) | -0.773 (inactive) |
| CARSRKIAESAGNASASA [FS-2526] | -1.24 (inactive) | -0.08 (inactive) | -0.238 (inactive) |
| CARSRRTWELAGNASASA [FS-3265] | -1.05 (inactive) | 3.1 | 1.34 |
| CARSRNLGKVAGNASASA [HC218] | 1.83 | 3.1 | 0.167 (inactive) |
| CARSNRDVFVAGNASASA [FS-1975] | 1.39 | 1.28 | 0.58 (inactive) |
| CARSRRAVSVAGNASASA [FS-2815] | 4.34 (active) | 4.32 (active) | 4.26 (active) |
| CARSRKAVDWAGNASASA [FS-2238] | -0.617 (inactive) | 2.48 | 2.21 |
| CASQGRRRRPAGNASASA [FS-194] | -0.188 (inactive) | 0.828 (inactive) | 0.793 (inactive) |
| CARSRRAATSAGNASASA [FS-3092] | 10.1 (active) | 11.9 (active) | 9.59 (active) |
| CARSFRSVTSAGNASASA [FS-3234] | -0.371 (inactive) | 0.166 (inactive) | 0.853 (inactive) |
| CARSRRTICVAGNASASA [FS-3239] | 3.04 | 0.821 (inactive) | 3.9 (active) |
| CARSRRRRRPAGNASASA [FS-1407] | 4.05 (active) | 4.27 (active) | 4.75 (active) |
| CAPPSRRRRPAGNASASA [FS-1052] | 0.863 (inactive) | 0.662 (inactive) | 0.635 (inactive) |
| CASTPCSAHVAGNASASA [HC2570] | 0.366 (inactive) | 0.384 (inactive) | 0.66 (inactive) |
| CASGSWLRDIAGNASASA [HC1147] | -1.83 (inactive) | -1.36 (inactive) | 0.113 (inactive) |
| CAVDFIPVENAGNASASA [HC757] | -0.627 (inactive) | -0.626 (inactive) | -2 (inactive) |
| CAVLQRSKRGAGNASASA [FS-1177] | 10.8 (active) | 9.33 (active) | 7.91 (active) |
| CAPNSPSKRGAGNASASA [FS-474] | 0.58 (inactive) | -0.142 (inactive) | 0.811 (inactive) |
| CAHCSRSKRPAGNASASA [FS-790] | 0.521 (inactive) | 0.407 (inactive) | -1.15 (inactive) |
| CAQQSRSKRGAGNASASA [FS-286] | 7.44 (active) | 8.25 (active) | 7.09 (active) |
| CAMWERYCRGAGNASASA [FS-1377] | 1.18 | 1.38 | 0.416 (inactive) |
| CAVTVRWKRGAGNASASA [FS-313] | 10.9 (active) | 12.2 (active) | 8.51 (active) |
